TDP1 cell CPT: growth inhibition of DT40 Tdp1-/-;hTDP1 cells with camptothecin (screen for TDP1 inhibitors) | chicken DT40 Tdp1-/-;hTDP1 cells + 20 nM CPT, ATP luminescence, 48 h | Potency, µM (top dose mostly 46.2 µM), without a hit: at the top dose activity change, negative = growth inhibition, actives largely listed as inhibitors | 420,000 tested, 12% active | AID 686979; note: potency is the fitted concentration of half-maximal effect; % is set by controls: 0 for no effect and ±100 for the full control effect; nearly all actives have a fitted effect of over 55% in size
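Cell growth measured by CellTiter-Glo luminescence after a minimum 48 h, 37 C compound exposure with 20 nM CPT in Tdp1-knockout DT40 cells stably expressing hTDP1, seeded 400/well; qHTS titration format.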
IL-1B inflam inh: inflammasome signaling inhibition, IL-1 beta readout. 360,000 tested, 4.7% active. activity change, % at 57.5 µM. THP-1 LPS/ATP IL-1B secretion, AlphaLISA, 16 h; stronger effect = lower value; in the data active = activity change below about -50%; inconclusive = mostly about -30% to -49%; note: % is set by controls: 0 for no effect and ±100 for the full control effect
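THP-1 cells pretreated 1 hr with compounds (up to 57.5 uM final), then stimulated with LPS (250 ng/mL final) plus ATP (1.25 mM final); secreted IL-1B measured by AlphaLISA after 16 hr, decreased signal indicating inhibition.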
TGFb inhibitor: TGF-b pathway inhibition | HepG2 CAGA-GFP TGF-b/SMAD3 reporter, GFP fluorescence, 18 h; TGF-beta stimulated, 500 pg/mL final | Potency, µM (titrated, usually from 46.1 µM), for inactives: at the highest dose activity, negative = inhibition, most hits filed as inhibitors | 410,000 tested, 1.2% active | AID 588855; note: potency is the fitted concentration of half-maximal effect; % is set by controls: 0 for no effect and ±100 for the full control effect; nearly all actives have a fitted effect of over 65% in size
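TGF-beta reporter screen: HEPG2 CAGA-GFP, 1% FBS, 500 pg/mL TGF-beta final, 18 h; per-cell GFP summed per well; curves fitted and categorized by class.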
TDP1 inh: blocks human tyrosyl-DNA phosphodiesterase 1. Q9NUW8. Potency, µM (titrated, usually from 130 µM), inactives show at the highest dose activity change, negative = inhibition, actives largely listed as inhibitors. recombinant TDP1, AlphaScreen DNA substrate cleavage. 350,000 tested, 0.28% active; note: potency is the fitted concentration of half-maximal effect; % is set by controls: 0 for no effect and ±100 for the full control effect; nearly all actives have a fitted effect of over 40% in size
Target sequence (Q9NUW8 whole entry, looked up): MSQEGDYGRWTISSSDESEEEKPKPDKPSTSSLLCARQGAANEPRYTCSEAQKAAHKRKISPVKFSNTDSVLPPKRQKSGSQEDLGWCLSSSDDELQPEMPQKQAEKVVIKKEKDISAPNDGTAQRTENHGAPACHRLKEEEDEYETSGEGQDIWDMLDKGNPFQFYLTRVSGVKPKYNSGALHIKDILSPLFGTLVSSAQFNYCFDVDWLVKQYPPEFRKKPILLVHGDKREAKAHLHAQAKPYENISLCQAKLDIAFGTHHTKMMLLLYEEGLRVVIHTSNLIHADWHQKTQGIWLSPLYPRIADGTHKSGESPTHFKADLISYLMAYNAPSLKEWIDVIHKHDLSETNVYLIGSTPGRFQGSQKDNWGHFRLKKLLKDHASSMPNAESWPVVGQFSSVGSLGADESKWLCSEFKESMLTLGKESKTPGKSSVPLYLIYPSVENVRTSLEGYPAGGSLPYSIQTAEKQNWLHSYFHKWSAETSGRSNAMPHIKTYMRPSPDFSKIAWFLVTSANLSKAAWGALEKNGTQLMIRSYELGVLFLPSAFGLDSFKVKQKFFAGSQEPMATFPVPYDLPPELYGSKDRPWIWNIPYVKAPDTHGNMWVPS
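Steps: enzyme plus compound, 15 min RT; add biotin/phosphotyrosine-FITC oligonucleotide (15 nM final), react 5 min; add donor/acceptor beads (10 ug/ml final), 10 min; read AlphaScreen. Tdp1 at 1 nM final.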
HepG2 tox: kills HepG2 cells in TGF-b inhibitor counter-screen; HepG2 CAGA-GFP viability, ATP luminescence, 18 h; Potency, µM (highest dose often 46.1 µM), for the others: at the top dose activity change, negative = cytotoxicity, actives largely listed as cytotoxic; 410,000 tested, 0.76% active; AID 588856; note: potency is the fitted concentration of half-maximal effect
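CellTiter-Glo luminescence gave cytotoxicity after 18 hours at 37 degrees C. The cells were HepG2 CAGA-GFP in 1% FBS DMEM, stimulated with 500 pg/mL TGF-beta after compound addition. %Activity was normalised to no-cell wells (complete cell-killing) and DMSO (no toxicity), and curves were fitted and classified.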
DT40 TDP1 no CPT: qHTS for Inhibitors of human tyrosyl-DNA phosphodiesterase 1 (TDP1): qHTS in cells in absence of CPT | Potency, µM (highest dose often 46.2 µM), for the others: at the highest dose activity change, negative = growth inhibition, usual class: inhibitors | AID 686978, 2013 | 420,000 tested, 15% active | DT40 Tdp1-/- hTDP1 cells, no CPT, ATP luminescence, 48 h; note: potency is the fitted concentration of half-maximal effect; % is set by controls: 0 for no effect and ±100 for the full control effect; nearly all actives have a fitted effect of over 55% in size
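Stably hTDP1-transfected Tdp1-null chicken DT40 cells were treated with library compounds minus camptothecin and grown for at least 48 hr at 37 °C, after which cellular ATP was quantified by luminescence.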
* marks the source's active call; other numbers are inactive results; ? = inconclusive; / = not tested or not shown; [ ] = dose if it differs, or a comment. Most compounds without a hit are left out; they make up all but 18% or so of the library. Unless noted, calls come from the whole dose curve; as a rule, active = well fitted curve in the direction sought with a large enough effect; inconclusive = small, poorly fitted or top-dose-only effect, or another doubt; inactive = no such curve, though single readings can be large; an effect the other way counts as inactive or inconclusive.

SMILES	TDP1 cell CPT	IL-1B inflam inh	TGFb inhibitor	TDP1 inh	HepG2 tox	DT40 TDP1 no CPT
Cc1ccccc1OCCn1cc(C(=S)N2CCN(C)CC2)c2ccccc21	?	?	?	10%	-32%	15µM*
COCCNC(=O)c1cc(-c2cccs2)on1	?	20	-23%	1%	-9%	23µM*
CCNC(=O)C1CCCN(C(=O)c2ccccc2OC(F)(F)F)CC1 (configuration not stated)	-4%	17	8%	/	2%	0%
COc1ccc(-c2nc(CNS(=O)(=O)c3cccc(F)c3)cs2)cc1	-76%	/	/	5%	-22%	15µM*
CCOc1cc(/C=C2\C(=O)N(Cc3ccco3)C(C)=C2C(=O)OC)ccc1O	?	-105*	-17%	2%	-25%	?
CSC(=S)NN=C(C)c1cccc(C)n1	0.033µM*	?	?	/	-63%	0.018µM*
O=C(CN1C(=O)C2(SCC(=O)N2c2ccccc2)c2ccccc21)NCc1ccccc1 (configuration not stated)	/	/	-1%	0%	-11%	/
CCCC(=O)Nc1ccc(NC(=O)c2ccccc2F)cn1	-17%	-61*	-3%	/	-8%	-4%
O=C(c1ccccc1-n1cccn1)N1CCOc2c(cc(-c3ncc(C(F)(F)F)cc3Cl)cc2OCC2CCCO2)C1 (configuration not stated)	?	/	/	/	/	-18%
O=C(/C=C/c1ccco1)N1CCN(S(=O)(=O)c2ccccc2)CC1	-15%	-8	-3%	10µM*	-24%	9%
CCc1cccc2nc3c(c([Si](C)(C)C)c12)Cn1c-3cccc1=O	/	/	/	3%	/	/
O=[N+]([O-])c1ccccc1S(=O)c1ccccc1[N+](=O)[O-]	10µM*	219	?	/	-48%	16µM*
O=S(=O)(NCC(c1ccco1)N1CCN(c2ccc(F)cc2)CC1)c1ccccc1 (configuration not stated)	?	/	?	10%	-9%	21µM*
O=C1c2c(-c3ccc(Br)cc3)noc2CCN1Cc1cn(-c2ccc(Cl)cc2)nn1	?	-24	/	/	/	?
CN(C(=O)COC(=O)c1ccccc1NCCO)C1CCS(=O)(=O)C1 (configuration not stated)	-1%	5	-1%	-13%	0%	-1%
CCCC(=O)Nc1ccc(C(=O)N/N=C/c2ccc([N+](=O)[O-])o2)cc1	15µM*	17	0%	4%	-31%	9.2µM*
CCC(=O)N1CCc2cc(Br)cc(S(=O)(=O)NCc3ccccc3OC)c21	-9%	0	-1%	-5%	-1%	-26%
Cc1ccc(C(=O)N/C(=C\c2ccc(-c3ccccc3[N+](=O)[O-])o2)C(=O)NCCCN(C)C)cc1	5.2µM*	5	22%	/	-25%	5.8µM*
CC(C)(C)n1ncc2c(=O)n(Cc3ccccc3-c3ccccc3)cnc21	/	/	-29%	/	-16%	/
Cc1ccccc1Cn1c2ccccc2c2cnn(CC(=O)N3CCC(C)CC3)c(=O)c21	21µM*	/	-26%	-3%	-6%	15µM*
COc1ccc2cc(N=Cc3nc(-c4ccc(C)cc4)oc3O)cnc2c1	7%	0	3%	0%	1%	-4%
CCC(C)(C)NC(=O)C(c1ccc(OC)cc1)N(Cc1ccc(OC)cc1)C(=O)CCC(=O)Nc1cc(C)on1 (configuration not stated)	-26%	-1	-5%	5%	-3%	?
Cc1cccc(N2CCN(C3=NC(=O)/C(=C\c4cn[nH]c4-c4ccccc4)S3)CC2)c1	6.5µM*	5	-13%	-3%	-7%	2.1µM*
CCOC(=O)c1cc(-c2ccc(N3CCOCC3)cc2)nn1-c1ccc(F)cc1F	?	?	-26%	5%	4%	?
COc1ccc(CNC(=O)c2ccc(-c3ccc(F)c(F)c3)c3ccoc23)cc1OC	21µM*	-12	?	/	-53%	15µM*
SMILES	TDP1 cell CPT	IL-1B inflam inh	TGFb inhibitor	TDP1 inh	HepG2 tox	DT40 TDP1 no CPT
COc1cc(-c2nnc3n2N=C(c2ccccc2)CS3)cc(OC)c1OC	1.5µM*	17	-15%	2%	-16%	1.5µM*
CCN(CC)C(c1ccc(F)cc1)c1nnnn1C1CCCCC1 (configuration not stated)	-8%	10	-10%	2%	-2%	-4%
CN(C)S(=O)(=O)Nc1cc(Cl)cc(Cl)c1	18µM*	44	?	-3%	1%	?
CCN(CC)c1ccc(NC(=O)c2c(C)nn(-c3ccc(F)cc3)c2-n2cccc2)c(C)c1	/	/	?	8%	-29%	/
CCc1sc(Nc2cccc(C)c2C)nc1-c1cc2cccc(OC)c2oc1=O	?	/	20%	4%	7%	21µM*
COc1ccc(NC(=O)C2(C)CCN2CCc2ccccc2)cc1OC (configuration not stated)	?	-8	-18%	/	-20%	?
O=C(CN1C(=O)c2ccccc2C1=O)NCC1Cc2cccc(-c3ncccn3)c2O1 (configuration not stated)	1%	/	/	/	/	-11%

Source: PubChem
